# Measurements taken from PubChem BioAssay.
# Records with an inconclusive call do not appear. Active and inactive are the calls of the source.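 The calls were made as follows, unless noted: active = inhibition above 54%, about 3 SD of non-fluorescent compounds; inactive = the rest.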
# What was measured:
# [1] = rapamycin-like changes in RPL19A-GFP expression – cell-based, S. cerevisiae, multiplex flow cytometry, primary screen (AID 1862; in the data active = percent of DMSO control GFP below about 86%;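 also: lower values mimic rapamycin by blocking the RPL19A rise seen in DMSO cells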); details: S. cerevisiae RPL19A-GFP strain, flow cytometry fluorescence, 3 h; at 10 µM; stronger effect = lower value
# [2] = TOR pathway GLN3 branch reporter MEP2-GFP changes – S. cerevisiae, multiplex flow cytometry, primary screen (AID 1867;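 active = GFP response, as percent of the DMSO control, above the screen-wide mean plus 3 SD, about 139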;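 also: median GFP channel fluorescence of barcode-gated MEP2-GFP cells measured by flow cytometry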); details: S. cerevisiae MEP2-GFP strain, 3 h, at 10 µM, stronger effect = higher value, 100% means same as DMSO wells
# [3] = TOR pathway RTG branch CIT2 reporter changes – S. cerevisiae, GFP fusion, multiplex flow cytometry, primary screen (AID 1870;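 active = percent response above a set limit, the screen-wide mean plus 3 SD, cut at about 130% in these data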;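 also: barcoded CIT2-GFP strain pooled with four other GFP strains with rapamycin as positive control; median GFP fluorescence per well over plate mean of DMSO wells so 100% = DMSO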); details: S. cerevisiae CIT2-GFP expression, 3 h, at 10 µM, stronger effect = higher value
# [4] = TOR pathway LAP4-GFP level changes – S. cerevisiae, multiplex flow cytometry, primary screen (AID 1873;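 active = GFP signal, as percent of the solvent control, above the screen mean plus 3 SD, about 149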); details: S. cerevisiae LAP4-GFP expression, 3 h, at 10 µM, stronger effect = higher value
# [5] = yeast AGP1-GFP level changes, GLN3 branch – cell-based, multiplex flow cytometry, S. cerevisiae, primary screen (AID 1887;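 active = GFP signal above the screen-wide mean plus 3 SD, that is over about 124.5% of the solvent control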;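 also: AGP1-GFP fusion strain of S. cerevisiae within a five-strain barcoded multiplex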); details: 3 h, at 10 µM, stronger effect = higher value
# [6] = reduced mouse 2C T cell binding to pMHC/ICAM-1 vesicles – MLPCN validation set, flow cytometry, LFA-1/ICAM-1 modulator project, pilot screen (AID 2523;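 active = response below a set limit, under 55% cells CD8-positive and vesicle-bound, and CD8 cells' 90th-percentile brightness under 279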;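 as to vesicle binding response: mean PE anti-B7-1 fluorescence of CD8+ cells relative to row control; 100% = QL9-loaded vesicles with DMSO vehicle in the same plate row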); details: 2C mouse CD8+ T cells, at 7 µM, stronger effect = lower value; double positive events: measured here: CD8+/vesicle+ event percentage
# [7] = biological target: Integrin beta-1 (Homo sapiens) + Integrin alpha-4 (Homo sapiens) (UniProt P13612+P05556); test: alpha4beta1 integrin LIBS antibody binding reduction – U937 cells, HUTS-21 mAb, flow cytometry, validation set, VLA-4 allosteric modulator project, pilot screen (AID 2674;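 active = inhibition above 50%, about 3 SD of the validation set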;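 also: antibody binding induced by the VLA-4 ligand LDV present at three times its Kd; 0% = LDV ligand with antibody and no compound and 100% = antibody without LDV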); details: HUTS-21 LIBS mAb binding, at 6.7 µM, stronger effect = higher value, binding induced by LDV ligand
# [8] = calorie-restriction mimetic ROS inhibitors, yeast – validation compound set, pilot screen (AID 2706;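 active = superoxide response below 65% of plate, a cut near 3 SD across the whole screen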;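 also: yeast exposed to compound for one week at 30 degrees C before staining; 100% = mean of all compound wells on the same plate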); details: S. cerevisiae aging, superoxide DHE fluorescence; at 10 µM; stronger effect = lower value
# [9] = biological target: Beta-adrenergic receptor kinase 1 (Homo sapiens) (UniProt P25098); test: GRK2 binders displacing RNA aptamer, biochemical, validation, human GRK2, bead flow cytometry (AID 488806;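 active = aptamer binding inhibition above 30%, about 3 SD of noise from non-fluorescent compounds; inactive = inhibition at or below 30%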); details: bead-bound GRK2, FAM-aptamer displacement, at 10 µM, stronger effect = higher value
# [10] = biological target: Beta-2 adrenergic receptor (Homo sapiens) (UniProt P07550); test: agonist-induced loss of surface beta2AR – cell-based, FAP fluorogen, flow cytometry, validation set, pilot screen (AID 504459;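 active = percent response above 42, roughly 3 SD of non-fluorescent test compounds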;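 also: agonist-driven loss of surface beta2AR via internalization measured by FAP dye flow cytometry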); details: Am2.2-beta2AR cells, at 10 µM, stronger effect = higher value
# [11] = biological target: AP-2 complex subunit beta (Homo sapiens) (UniProt P63010); test: beta-arrestin/AP2 interaction blockers – biochemical, validation set, GST-AP2 beads, flow cytometry, pilot screen (AID 504541); details: FITC arrestin peptide, at 10 µM, stronger effect = higher value, AP2 beta2 appendage fragment, R879A mutant;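 also: AP2 carries R879A mutation and is captured from E. coli lysate; bead-bound FITC arrestin peptide fluorescence measuring arrestin peptide binding to AP2; 0% = DMSO wells and 100% = excess unlabeled arrestin peptide control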
# [12] = cytosolic pH regulators acting via V-ATPase – S. cerevisiae, pHLuorin, HTS validation (AID 504600; in the data active = response above about 15%;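 also: plate controls were DMSO for no effect and reference compound for full effect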); details: V-ATPase proton transport, at 10 µM, stronger effect = higher value
# [13] = system: anti-desmoglein-3 scFv antibody binding to human DSG3; test: blockers of pathogenic pemphigus antibody–desmoglein-3 binding – biochemical, validation compound set, bead-based, flow cytometry, pilot screen (AID 588368;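 active = binding below the plate cutoff, the plate median minus 3 SD, with a reading above zero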;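 also: signal is the median channel fluorescence of bead-bound GFP antibody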); details: Protein G beads, DSG3-Fc, scFv-GFP binding, at 10 µM, stronger effect = lower value
# [14] = Nile Red efflux blockade in pump-expressing yeast – validation compound set, multiplex, phenotypic, pilot screen (AID 588506;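 active = efflux inhibition above 0.42, the validation set average plus 4 SD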;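 also: Nile Red retained in cells so higher fluorescence means more efflux inhibition; 0 = negative control wells and 1 = enniatin B 25 µM full block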); details: S. cerevisiae pump-expressing triplex, Nile Red efflux flow cytometry; at 10 µM; stronger effect = higher value; the pumps come from Candida albicans
# [15] = biological target: ATP-binding cassette sub-family B member 6 (Homo sapiens) (UniProt Q9NP58); test: blockers of ABCB6-driven porphyrin uptake – K562-ABCB6 cells, flow cytometry, validation set, pilot screen (AID 588550;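 active = inhibition above the screen-wide mean plus 3 SD, about 51%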;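 also: 0% = DMSO wells and 100% = benzethonium chloride 70 µM positive control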); details: K562-ABCB6 porphyrin accumulation, 1 h, at 10 µM, stronger effect = higher value
# [16] = AML differentiation inducers, ER-HoxA9 marrow cells – cell-based, GFP/MAC1 double positive, flow cytometry, validation set, primary screen (AID 588685;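 active = differentiation response of at least 50%, scaled between solvent and reference control, from cells with both markers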;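 also: compound exposure lasts four days before antibody staining and flow analysis; 0% = DMSO wells and 100% = 5 µM fulvestrant positive control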); details: stronger effect = higher value, normalized: vehicle 0, fulvestrant 100
# Sequence of Beta-2 adrenergic receptor (Homo sapiens) (P07550 whole entry, looked up, the tested form may be a part): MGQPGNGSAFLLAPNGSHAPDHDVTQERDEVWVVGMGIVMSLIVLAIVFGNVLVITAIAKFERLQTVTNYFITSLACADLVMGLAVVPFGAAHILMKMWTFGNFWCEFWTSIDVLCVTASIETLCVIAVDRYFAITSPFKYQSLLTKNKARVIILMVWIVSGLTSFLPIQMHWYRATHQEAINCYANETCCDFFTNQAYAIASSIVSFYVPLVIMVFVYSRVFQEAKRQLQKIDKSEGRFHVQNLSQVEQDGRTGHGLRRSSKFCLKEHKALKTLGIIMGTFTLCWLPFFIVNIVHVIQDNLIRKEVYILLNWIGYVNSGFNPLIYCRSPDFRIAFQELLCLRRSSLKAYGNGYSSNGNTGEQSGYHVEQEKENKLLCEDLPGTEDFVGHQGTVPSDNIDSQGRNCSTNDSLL
# Sequence of AP-2 complex subunit beta (Homo sapiens) (P63010 whole entry, looked up, the tested form may be a part, one chain of several): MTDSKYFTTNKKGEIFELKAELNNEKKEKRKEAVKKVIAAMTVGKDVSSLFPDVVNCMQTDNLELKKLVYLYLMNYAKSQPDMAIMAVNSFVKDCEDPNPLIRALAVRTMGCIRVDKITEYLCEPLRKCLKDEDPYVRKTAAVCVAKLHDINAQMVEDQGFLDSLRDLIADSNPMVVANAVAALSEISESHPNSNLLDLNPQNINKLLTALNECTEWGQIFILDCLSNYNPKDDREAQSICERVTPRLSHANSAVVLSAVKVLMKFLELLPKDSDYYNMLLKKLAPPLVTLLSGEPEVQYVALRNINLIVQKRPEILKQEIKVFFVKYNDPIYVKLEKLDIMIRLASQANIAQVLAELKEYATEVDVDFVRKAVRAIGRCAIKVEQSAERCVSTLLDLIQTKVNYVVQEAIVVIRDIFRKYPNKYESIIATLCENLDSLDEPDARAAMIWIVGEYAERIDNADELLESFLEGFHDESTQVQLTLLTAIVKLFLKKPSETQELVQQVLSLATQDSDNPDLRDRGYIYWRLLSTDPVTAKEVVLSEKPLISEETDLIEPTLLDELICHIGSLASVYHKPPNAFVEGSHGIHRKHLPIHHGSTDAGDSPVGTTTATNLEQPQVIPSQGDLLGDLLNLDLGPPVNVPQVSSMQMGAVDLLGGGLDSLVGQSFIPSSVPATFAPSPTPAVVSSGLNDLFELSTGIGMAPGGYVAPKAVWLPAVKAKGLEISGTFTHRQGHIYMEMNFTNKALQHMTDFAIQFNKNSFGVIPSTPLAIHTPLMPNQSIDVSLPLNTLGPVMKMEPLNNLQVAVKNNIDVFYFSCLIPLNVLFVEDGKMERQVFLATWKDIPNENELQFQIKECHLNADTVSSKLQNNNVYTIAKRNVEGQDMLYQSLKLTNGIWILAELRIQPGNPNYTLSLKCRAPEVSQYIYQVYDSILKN
# Sequence of ATP-binding cassette sub-family B member 6 (Homo sapiens) (Q9NP58 whole entry, looked up): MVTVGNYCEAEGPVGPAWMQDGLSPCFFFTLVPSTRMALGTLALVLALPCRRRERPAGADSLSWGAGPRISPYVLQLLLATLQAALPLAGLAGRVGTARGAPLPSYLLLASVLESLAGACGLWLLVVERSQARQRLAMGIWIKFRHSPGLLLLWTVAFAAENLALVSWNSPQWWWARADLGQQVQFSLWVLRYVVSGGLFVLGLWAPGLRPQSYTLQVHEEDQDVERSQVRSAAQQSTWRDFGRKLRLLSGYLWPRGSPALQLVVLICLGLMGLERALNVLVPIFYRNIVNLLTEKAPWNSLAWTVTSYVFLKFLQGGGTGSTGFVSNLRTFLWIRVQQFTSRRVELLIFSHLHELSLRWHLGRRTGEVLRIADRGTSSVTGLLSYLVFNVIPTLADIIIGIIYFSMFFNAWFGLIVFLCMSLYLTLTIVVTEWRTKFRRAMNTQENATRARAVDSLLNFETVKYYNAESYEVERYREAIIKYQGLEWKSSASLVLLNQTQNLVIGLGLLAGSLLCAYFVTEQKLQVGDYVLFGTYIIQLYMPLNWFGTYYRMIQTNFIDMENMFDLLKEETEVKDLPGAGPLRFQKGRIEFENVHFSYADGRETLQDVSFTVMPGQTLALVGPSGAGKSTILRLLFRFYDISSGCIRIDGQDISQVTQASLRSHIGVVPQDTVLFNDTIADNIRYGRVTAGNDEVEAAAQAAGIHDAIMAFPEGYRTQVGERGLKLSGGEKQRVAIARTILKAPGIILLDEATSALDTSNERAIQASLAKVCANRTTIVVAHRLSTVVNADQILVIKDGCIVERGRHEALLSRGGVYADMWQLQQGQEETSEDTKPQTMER
# Sequence of Integrin beta-1 (Homo sapiens) + Integrin alpha-4 (Homo sapiens) (P05556 whole entry, looked up): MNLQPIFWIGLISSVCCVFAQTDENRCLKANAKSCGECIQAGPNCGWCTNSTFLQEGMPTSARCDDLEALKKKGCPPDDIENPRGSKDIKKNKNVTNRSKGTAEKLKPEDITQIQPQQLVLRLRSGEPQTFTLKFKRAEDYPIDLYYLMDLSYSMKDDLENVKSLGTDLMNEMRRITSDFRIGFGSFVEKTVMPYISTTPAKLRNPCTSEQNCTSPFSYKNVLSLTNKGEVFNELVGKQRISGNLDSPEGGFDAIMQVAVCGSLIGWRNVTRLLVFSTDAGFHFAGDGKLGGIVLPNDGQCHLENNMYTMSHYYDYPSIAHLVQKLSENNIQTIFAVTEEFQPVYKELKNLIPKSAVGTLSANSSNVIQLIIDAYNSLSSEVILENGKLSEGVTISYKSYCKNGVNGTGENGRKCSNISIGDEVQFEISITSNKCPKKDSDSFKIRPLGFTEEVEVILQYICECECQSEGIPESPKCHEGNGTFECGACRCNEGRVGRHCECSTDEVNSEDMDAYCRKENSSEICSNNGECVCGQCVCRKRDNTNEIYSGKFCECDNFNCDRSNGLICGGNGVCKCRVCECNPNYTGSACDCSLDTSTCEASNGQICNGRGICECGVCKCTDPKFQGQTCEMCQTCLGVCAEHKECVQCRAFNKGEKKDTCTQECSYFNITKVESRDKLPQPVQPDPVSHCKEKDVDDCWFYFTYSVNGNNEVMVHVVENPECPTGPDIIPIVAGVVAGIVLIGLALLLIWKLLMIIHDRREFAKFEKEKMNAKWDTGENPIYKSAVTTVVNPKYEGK
# Sequence of Integrin beta-1 (Homo sapiens) + Integrin alpha-4 (Homo sapiens) (P13612 whole entry, looked up): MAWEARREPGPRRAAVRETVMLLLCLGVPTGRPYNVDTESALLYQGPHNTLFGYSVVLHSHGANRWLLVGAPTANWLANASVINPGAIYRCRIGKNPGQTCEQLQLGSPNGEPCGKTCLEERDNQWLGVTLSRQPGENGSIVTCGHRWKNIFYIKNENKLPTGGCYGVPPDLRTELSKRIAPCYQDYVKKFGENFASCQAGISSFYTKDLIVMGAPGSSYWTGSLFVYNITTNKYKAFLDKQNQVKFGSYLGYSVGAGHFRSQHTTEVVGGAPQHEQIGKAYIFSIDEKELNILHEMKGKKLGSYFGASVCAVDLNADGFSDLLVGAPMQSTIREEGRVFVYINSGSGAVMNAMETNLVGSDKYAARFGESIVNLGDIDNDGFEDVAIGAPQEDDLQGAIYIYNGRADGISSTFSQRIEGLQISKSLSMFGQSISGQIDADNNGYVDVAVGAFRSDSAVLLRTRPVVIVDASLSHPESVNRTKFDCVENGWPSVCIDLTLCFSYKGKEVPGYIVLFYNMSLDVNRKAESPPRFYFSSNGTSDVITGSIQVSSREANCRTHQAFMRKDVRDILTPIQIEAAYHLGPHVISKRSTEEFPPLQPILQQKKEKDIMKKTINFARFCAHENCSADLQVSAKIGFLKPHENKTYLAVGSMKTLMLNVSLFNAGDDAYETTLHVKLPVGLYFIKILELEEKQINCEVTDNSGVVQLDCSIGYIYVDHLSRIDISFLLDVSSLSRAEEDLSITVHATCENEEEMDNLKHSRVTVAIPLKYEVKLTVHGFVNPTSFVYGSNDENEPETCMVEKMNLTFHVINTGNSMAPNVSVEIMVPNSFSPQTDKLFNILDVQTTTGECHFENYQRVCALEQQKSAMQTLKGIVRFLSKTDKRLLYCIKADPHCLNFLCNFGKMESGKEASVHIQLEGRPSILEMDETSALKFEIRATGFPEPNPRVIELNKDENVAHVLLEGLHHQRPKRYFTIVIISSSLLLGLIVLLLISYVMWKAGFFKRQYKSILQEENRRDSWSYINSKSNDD
# Sequence of Beta-adrenergic receptor kinase 1 (Homo sapiens) (P25098 whole entry, looked up): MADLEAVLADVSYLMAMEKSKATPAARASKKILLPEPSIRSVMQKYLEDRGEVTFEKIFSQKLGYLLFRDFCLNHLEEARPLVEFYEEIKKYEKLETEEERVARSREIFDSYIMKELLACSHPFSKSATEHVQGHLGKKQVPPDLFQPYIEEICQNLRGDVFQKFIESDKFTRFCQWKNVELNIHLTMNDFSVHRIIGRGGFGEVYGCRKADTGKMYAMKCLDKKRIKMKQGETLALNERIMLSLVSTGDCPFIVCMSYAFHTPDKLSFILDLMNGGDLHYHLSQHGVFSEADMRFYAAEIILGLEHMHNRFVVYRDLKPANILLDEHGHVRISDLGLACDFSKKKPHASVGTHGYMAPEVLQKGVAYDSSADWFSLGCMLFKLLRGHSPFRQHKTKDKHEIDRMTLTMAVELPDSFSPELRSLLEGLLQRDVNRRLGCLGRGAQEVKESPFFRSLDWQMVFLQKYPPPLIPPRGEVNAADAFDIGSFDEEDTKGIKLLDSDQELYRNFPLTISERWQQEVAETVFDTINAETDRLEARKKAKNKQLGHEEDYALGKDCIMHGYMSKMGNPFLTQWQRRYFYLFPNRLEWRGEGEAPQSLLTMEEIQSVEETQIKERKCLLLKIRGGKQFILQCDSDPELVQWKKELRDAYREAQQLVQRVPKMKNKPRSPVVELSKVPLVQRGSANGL
SMILES,percent of DMSO control GFP [1],GFP response vs DMSO [2],percent response of DMSO control [3],GFP response vs DMSO [4],"GFP response, % of DMSO [5]",double positive events [6] [%],vesicle binding response [6],inhibition [7],superoxide response (% of plate) [8],aptamer binding inhibition [9],response [10],inhibition [11],response [12],binding (% of control) [13],efflux inhibition (fraction of control) [14],inhibition [15],differentiation response [16]
Cc1ccccc1NC(=O)C1(C)Cc2ccccc2C(=O)O1 (stereo not given),100% (inactive),103% (inactive),92.9% (inactive),131% (inactive),101% (inactive),61.4,161% (inactive),10.5% (inactive),96.3% (inactive),1% (inactive),-11% (inactive),29.5% (inactive),-1.4% (inactive),101% (inactive),-0.28 (inactive),-4% (inactive),18.4% (inactive)
Cc1ccc(-n2cc(CNCCN3CCOC3=O)c(-c3ccc(F)cc3)n2)cc1,103% (inactive),107% (inactive),108% (inactive),85% (inactive),96.5% (inactive),59.3,129% (inactive),9.63% (inactive),109% (inactive),2% (inactive),-24.7% (inactive),-0.44% (inactive),-4.84% (inactive),104% (inactive),-0.36 (inactive),4% (inactive),-1.65% (inactive)
O=C(CC1SC(=O)NC1=O)Nc1ccc(Cl)cc1 (stereo not given),101% (inactive),104% (inactive),108% (inactive),98% (inactive),108% (inactive),65.3,193% (inactive),6.95% (inactive),116% (inactive),-1% (inactive),2.95% (inactive),1.72% (inactive),1.59% (inactive),100% (inactive),-0.205 (inactive),-3% (inactive),-16.3% (inactive)
CCOc1ccc(C(=O)N2CCCC2C(=O)O)cc1 (stereo not given),97.9% (inactive),101% (inactive),100% (inactive),103% (inactive),102% (inactive),62.9,163% (inactive),13.4% (inactive),107% (inactive),6% (inactive),-15.7% (inactive),1.45% (inactive),6.32% (inactive),101% (inactive),-0.04 (inactive),6% (inactive),-1.05% (inactive)
COc1cc(C)nc(-n2nc(C)cc2OC)n1,101% (inactive),103% (inactive),96.6% (inactive),92.7% (inactive),102% (inactive),61.8,5320% (inactive),-12.9% (inactive),88.7% (inactive),1% (inactive),-8.04% (inactive),2.91% (inactive),48.8% (active),95.9% (inactive),0.02 (inactive),2% (inactive),8.06% (inactive)
CN(C)[C@@H]1C(=O)C(C(N)=O)=C(O)[C@@]2(O)C(=O)C3=C(O)c4c(O)ccc(Cl)c4[C@@H](O)[C@H]3C[C@@H]12,104% (inactive),105% (inactive),98.3% (inactive),104% (inactive),109% (inactive),59.2,122% (inactive),-7.93% (inactive),96% (inactive),10% (inactive),-15.7% (inactive),10.7% (inactive),-7.23% (inactive),101% (inactive),-0.17 (inactive),-10% (inactive),8.8% (inactive)
O=C(NCc1ccco1)/C(=C\C=C\c1ccccc1)NC(=O)c1ccccc1Br,108% (inactive),107% (inactive),110% (inactive),110% (inactive),106% (inactive),60.6,139% (inactive),-14.5% (inactive),95.8% (inactive),0% (inactive),12.9% (inactive),5.44% (inactive),1.56% (inactive),104% (inactive),-0.045 (inactive),-4% (inactive),-3.11% (inactive)
Cc1ccc(OCc2nc(-c3cccnc3)no2)cc1C,92% (inactive),124% (inactive),99.2% (inactive),75.4% (inactive),88% (inactive),60.5,221% (inactive),-7.12% (inactive),101% (inactive),1% (inactive),-15.7% (inactive),1.06% (inactive),3.35% (inactive),98.3% (inactive),0.27 (inactive),9% (inactive),2.46% (inactive)
O=c1[nH]cnc2[nH]ncc12,103% (inactive),103% (inactive),96.5% (inactive),90.4% (inactive),95% (inactive),55.6,154% (inactive),15% (inactive),98% (inactive),0% (inactive),-2.08% (inactive),2.53% (inactive),-1.12% (inactive),103% (inactive),0.005 (inactive),-64% (inactive),7.13% (inactive)
Cc1cnc(NC(=O)C2=C(O)c3ccccc3S(=O)(=O)N2C)s1,107% (inactive),112% (inactive),88.4% (inactive),80.8% (inactive),92.9% (inactive),65.2,958% (inactive),-6.68% (inactive),109% (inactive),3% (inactive),1.12% (inactive),8.13% (inactive),1.87% (inactive),93.7% (inactive),0.27 (inactive),14% (inactive),12% (inactive)
